Source: PubChem BioAssay
Only some compounds are listed: those with a hit (about 12% of all), similar ones and a draw of the others.
Pf growth 48h = inhibits P. falciparum growth in the first generation, 48 h; P. falciparum luciferase growth in erythrocytes, 48 h; Potency, µM (top dose mostly 28.7 µM), hits mostly inhibitors; actives 5.9% (n = 310,000); AID 504832
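Compounds are pin-transferred into medium, infected erythrocytes (2% hematocrit, 0.1% parasitemia final) are added, and plates sit one parasite generation at 37 C in 5% CO2. Detection reagent is then added and luminescence measured.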
Sm TGR inh = blocks Schistosoma mansoni thioredoxin glutathione reductase. Potency, µM (series often up to 114 µM), hits mostly inhibitors. Q962Y6. actives 3% (n = 360,000). purified TGR, DTNB reduction, TNB absorbance 405 nm; further: nearly all actives have a fitted effect of over 60% in size
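TGR 20 nM + NADPH 100 uM (dispensed conc.), cpd preinc 15 min RT; start with NADPH (500 uM addition) then DTNB (15 mM addition). Kinetic TNB absorbance, 405 nm filter. Four-parameter Hill fit across titration.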
SARS PLP yeast = blocks SARS-CoV papain-like protease in a yeast assay. S. cerevisiae expressing SARS-CoV PLpro, growth rescue. actives 0.19% (n = 330,000). AID 485353. Potency, µM (doses to about 32.9 µM), hits mostly activators; calls by dose curve; further: nearly all actives have a fitted effect of over 55% in size
Pf growth 96h = inhibits malaria parasite growth, 96 h; actives 6.9% (n = 320,000); P. falciparum luciferase reporter growth, 96 h; Potency, µM (titrated, usually from 28.7 µM), most hits filed as inhibitors
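96 h incubation, 37 C, 5% CO2, of luciferase-reporter P. falciparum-infected RBCs (2% hematocrit, 0.05% parasitemia final) with test compounds; endpoint luminescence.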
Each line names hits and unclear results; the compound was inactive in the other large screens. Unless noted, the call rests on the fitted dose curve; in most records, active means well fitted curve in the direction sought with a large enough effect; inconclusive means small, poorly fitted or top-dose-only effect, or another doubt; inactive means no such curve, though single readings can be large; an effect the other way counts as inactive or inconclusive.

Cc1cc(C)n2c(Nc3ccc4c(c3)OCCO4)c(-c3ccc(C)o3)nc2n1	Sm TGR inh inconclusive, Pf growth 96h 5.9µM (no result: Pf growth 48h)
COCCCn1c(-c2ccc(Cl)cc2)n[nH]c1=S	Pf growth 96h inconclusive (no result: Pf growth 48h)
COc1ccc(N2CSC3=C(C#N)C(c4cc(OC)ccc4OC)CC(=O)N3C2)c(OC)c1 (centres undefined)	Sm TGR inh inconclusive, Pf growth 96h 13µM (no result: Pf growth 48h)
CN(Cc1ccccc1)Cc1ccccc1	none (no result: Sm TGR inh, SARS PLP yeast)
COC(=O)c1ccc2c(c1)sc(=NC(=O)CCS(=O)(=O)c1ccccc1)n2C	Sm TGR inh 32µM, Pf growth 96h inconclusive
O=C(CSc1ccccc1)NCC1(N2CCOCC2)CCCCC1	none (no result: SARS PLP yeast)
CC(O)c1nc(C(C)O)n(CC(=O)c2ccccc2)n1 (centres undefined)	Pf growth 48h inconclusive, Sm TGR inh 45µM
COc1ccc2[nH]c(S(=O)Cc3ncc(C)c(OC)c3C)nc2n1 (centres undefined)	Pf growth 48h 9.5µM, Pf growth 96h 8.5µM (no result: Sm TGR inh, SARS PLP yeast)
Cc1ccc(CNC(=O)C2CCN(C(=O)Nc3ccccc3)CC2)cc1	none
Cc1ccc(C)c(CSc2cn(CC(=O)N3CCCC3)c3ccccc23)c1	none (no result: Pf growth 48h, SARS PLP yeast, Pf growth 96h)
Cc1ccc2c(CC(=O)N(Cc3cccc(Cl)c3)C3CCS(=O)(=O)C3)coc2c1 (centres undefined)	none (no result: Pf growth 48h, SARS PLP yeast, Pf growth 96h)
CCC(=O)Nc1cccc(C2=NOC3(C2)C[C@@H](C(N)=O)N(C(=O)C(c2ccccc2)c2ccccc2)C3)c1 (some centres undefined)	Pf growth 96h inconclusive
CC(=S)c1c(C)cc2cc(C)ccn12	Sm TGR inh 18µM
Cc1ccc(C)c(S(=O)(=O)N2CCN(C(=O)[C@H](Cc3ccccc3)NC(=O)c3ccco3)CC2)c1	none (no result: Pf growth 48h, Sm TGR inh, Pf growth 96h)
Cn1nnnc1Sc1ncnc2scc(-c3cccs3)c12	Pf growth 48h inconclusive, Sm TGR inh 3.5µM, Pf growth 96h inconclusive
Cc1ccc(NC(=O)N/C=C/c2ccco2)cc1	Sm TGR inh inconclusive
Cc1ccnc(SCC(=O)N2CCc3ccccc32)n1	none
CN(Cc1cccc(F)c1)C(=O)c1ccc(S(=O)(=O)N2CCOCC2)cc1	Pf growth 48h inconclusive
COCCn1c(CN(C)Cc2ccccc2)nc2c1c(=O)n(C)c(=O)n2C	Pf growth 96h 5.86µM (no result: Pf growth 48h)
CCOc1ccc(N2C(=O)C3ON(c4ccccc4)C(c4ccco4)C3C2=O)cc1 (centres undefined)	Sm TGR inh inconclusive
Cc1ccc(NC(=O)CC2SC(=O)N(c3ccccc3)C2=O)cc1 (centres undefined)	Sm TGR inh inconclusive
O=C(Nc1ccccc1C(=O)N1CCOCC1)c1noc2c1CCCC2	none (no result: Pf growth 96h)
O=C(C1=C[C@@H](c2csc3ccccc23)C[C@@H](OCc2ccc(CO)cc2)O1)N1CCOCC1	Pf growth 48h inconclusive, Pf growth 96h inconclusive
COc1ccc2oc(=O)c(C(=O)NCCc3c(C)[nH]c4ccc(Br)cc34)cc2c1	none (no result: Pf growth 48h, SARS PLP yeast, Pf growth 96h)
Cc1c(CC(=O)NCCc2ccc(Cl)cc2)c(=O)oc2c(C)c3occ(C(C)(C)C)c3cc12	none (no result: Pf growth 48h, SARS PLP yeast, Pf growth 96h)
O=C(Cc1ccc(Cl)cc1)Oc1cccc2cccnc12	Pf growth 96h 2.6µM
CN(C)CCN(Cc1ccco1)S(=O)(=O)c1csc(C(N)=O)c1	Pf growth 96h 8.28µM
CC(C)c1ccc(CN2CCN(C(=O)CSc3nnnn3C3CC3)CC2)cc1	Pf growth 48h 7.4µM, Pf growth 96h 12µM
Cc1cccc(N=C2NN=C(c3ccccc3F)CS2)c1C	none
C[C@@H]1CN([C@@H](C)CO)C(=O)c2cc(NC(=O)C3CC3)ccc2O[C@@H]1CN(C)Cc1ccc(Cl)c(Cl)c1	none (no result: Pf growth 48h, Sm TGR inh, Pf growth 96h)
N#CCn1cc(/C=N/NC(=O)c2cc3c(ccc4ccccc43)o2)c2ccccc21	Pf growth 48h 9.3µM, Pf growth 96h 12µM
N#CC(C#N)=Cc1cc2ccccc2nc1N1CCCCC1	Sm TGR inh 5µM
CC(C)n1c(O)c(N=NC(=O)CNC(=O)Cc2ccc(Cl)cc2)c2ccccc21	none
CCOc1cccc(-c2nnc3n2N=C(c2cc(OC)ccc2OC)CS3)c1	Pf growth 48h 12µM, Pf growth 96h 12µM
O=C(CN1CCN(Cc2ccccc2Cl)C1=O)NCc1ccccc1Cl	Sm TGR inh 5.01µM (no result: Pf growth 48h, SARS PLP yeast, Pf growth 96h)
CCOC(=O)c1ccc(NC(=O)c2c(Cl)cc(C)nc2C)cc1	Pf growth 96h inconclusive
COc1ccc(Nc2c(-c3ccc(C)o3)nc3cc(C)ccn23)cc1	none (no result: Pf growth 48h, SARS PLP yeast, Pf growth 96h)
C=CCN1c2ccccc2[C@]23C[C@@H](C(=O)OC)N(C(=O)NCCC)C2=NC(C(=O)OC)=C(C(=O)OC)[C@H]13	Pf growth 48h 3.29µM, Pf growth 96h 4.15µM
O=C(CC1NCCC[C@H]1O)Cn1cnc2cc(Br)c(Cl)cc2c1=O (some centres undefined)	Pf growth 48h 0.601µM, Pf growth 96h inconclusive (no result: Sm TGR inh, SARS PLP yeast)
Cc1nn(C)c(C(=O)NNC(=S)NC2CCCCC2)c1Br	Pf growth 96h 5.2µM
O=c1c2sccc2n(Cc2cc(=O)n3ccccc3n2)c(=O)n1-c1ccccc1	Pf growth 96h 4.7µM
O=C(CSc1nnc(COc2ccccc2Cl)o1)NC(=O)NC1CCCC1	Pf growth 96h 12µM
COc1cc2c(cc1OC)CN(C(=O)c1cccc(S(=O)(=O)N3CCc4ccccc43)c1)CC2	Pf growth 48h 10.4µM, Pf growth 96h 11.7µM
O=C(/C=C/c1ccccc1Cl)OCC(=O)c1ccc[nH]1	none
O=C(c1ccccn1)N1CCCC(N2CCN(c3ccc(F)cc3)CC2)C1 (centres undefined)	none
CC1Nc2ncnc(N3CCN(c4ccccn4)CC3)c2N(Cc2ccccc2)C1=O (centres undefined)	Pf growth 48h 12µM, Pf growth 96h 2.6µM
CCCn1c(CN(Cc2ccccc2)Cc2ccccc2)nc2c1c(=O)n(C)c(=O)n2C	Pf growth 48h inconclusive, Pf growth 96h 9.28µM
Clc1ccc(OCc2nnc(SCCN3CCCCC3)n2Cc2ccco2)cc1	Pf growth 48h inconclusive, Sm TGR inh 25µM
COc1ccc2c(/C=C/c3cc[n+](C)cc3)c[nH]c2c1	Pf growth 48h 1.2µM, Pf growth 96h 0.52µM
O=C(Nc1ccc(Cl)c(S(=O)(=O)N2CCCCC2)c1)c1cnccn1	Pf growth 48h inconclusive, Pf growth 96h inconclusive
CCCC1CCC(c2ccc(C(N)=O)cc2)CC1 (centres undefined)	none
CC1CCN(C(=O)CSc2nc3c(c(=O)n2C)SCC3)CC1	Pf growth 96h inconclusive
C=CCOC(=O)C1=C[C@@H](c2csc3ccccc23)C[C@@H](OCc2ccc(CO)cc2)O1	Pf growth 48h inconclusive, Sm TGR inh inconclusive, Pf growth 96h 13.1µM
CCOC(=O)C1=C(C)NC(C)=C(C(=O)OCC)C1/C=C/c1ccccc1OC	Pf growth 48h 9.3µM, Pf growth 96h inconclusive
Cc1ccc(S(=O)(=O)N/N=C/c2cc(Br)c(C)o2)cc1	Sm TGR inh 0.1µM
